Laboratory results taken from the supplement of paper PMC12024529.

What follows are molecules tested on HEK293 WT BDD-FVIII-Gluc (assay: secreted FVIII-Gluc luciferase Z-score vs DMSO control; higher = more FVIII-Gluc secretion). Details: 5 µM.
Procedure: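 Natural plant-compound library (480 compounds, ST catalogue IDs) screened on HEK293 cells stably expressing WT BDD-FVIII-Gaussia luciferase fusion at 5 µM. Secreted Gluc activity in the medium is given as a Z-score relative to DMSO controls.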

First: COc1c(C)c2c(c(O)c1C/C=C(\C)CCC(=O)O)C(=O)OC2
Second: CC1=C(C/C=C(\C)CCCC(C)CCCC(C)CCCC(C)C)C(=O)c2ccccc2C1=O (stereo not given)
The “secreted FVIII-Gluc luciferase Z-score” value of the first is lower: -4.24 for the first, 0.33 for the second.

First: O=c1c(O)c(-c2cc(O)c(O)c(O)c2)oc2cc(O)cc(O)c12
Second: O=c1c(O)c(-c2ccccc2)oc2cc(O)cc(O)c12
The “secreted FVIII-Gluc luciferase Z-score” value of the first is higher: 0.93 for the first, 0.586 for the second.

Compared with `COc1ccc(-c2cc(=O)c3c(O)cc(O)cc3o2)cc1`, `O=c1cc(-c2ccccc2)oc2cc(O)cc(O)c12` is higher in “secreted FVIII-Gluc luciferase Z-score” value: 0.381 for the first, 0.596 for the second.

Compared with `COc1cc2nc(N3CCN(C(=O)c4ccco4)CC3)nc(N)c2cc1OC`, `COc1cc2c3cc1Oc1c(OC)c(OC)cc4c1[C@@H](Cc1ccc(O)c(c1)Oc1ccc(cc1)C[C@@H]3N(C)CC2)N(C)CC4` is higher in “secreted FVIII-Gluc luciferase Z-score” value: 0.161 for the first, 0.165 for the second.

First: O=c1c(O)c(-c2ccc(O)cc2)oc2cc(O)ccc12
Second: O=c1c(O)c(-c2ccc(O)c(O)c2)oc2ccccc12
The “secreted FVIII-Gluc luciferase Z-score” value of the first is higher: 0.511 for the first, -0.791 for the second.

Compared with `C=C[C@@]1(C)C=C2CC[C@@H]3[C@](C)(CCC[C@@]3(C)C(=O)O)[C@H]2CC1`, `C[C@H]1c2ccoc2CC2[C@H]1CCC1[C@@](C)(CC(=O)O)CCC[C@]21C` (stereo not given in full) is higher in “secreted FVIII-Gluc luciferase Z-score” value: -0.481 for the first, 0.392 for the second.

Compared with `CC[C@]12CCCN3CCc4c(n(c5ccccc45)C(=O)C1)C32` (stereo not given in full), `COc1c(-c2ccccc2)oc2c(ccc3occc32)c1=O` is higher in “secreted FVIII-Gluc luciferase Z-score” value: 0.363 for the first, 0.489 for the second.

Going from `O=C(O)C1OC(O)C(O)C(O)C1O` (stereo not given) to `O=C(O)C1(O)CC(O)C(O)C(O)C1` (stereo not given), the “secreted FVIII-Gluc luciferase Z-score” value rises from 0.395 to 0.456.

Going from `Nc1nc2c(c(=O)[nH]1)N=C(CNc1ccc(C(=O)NC(CCC(=O)O)C(=O)O)cc1)CN2` (stereo not given) to `NC(Cc1c[nH]c2ccccc12)C(=O)NCC(=O)O` (stereo not given), the “secreted FVIII-Gluc luciferase Z-score” value falls from 0.62 to -1.06.

Compared with `O=c1cc(-c2ccccc2)oc2cccc(O)c12`, `COc1cccc(-c2cc(=O)c3cc(O)ccc3o2)c1` is higher in “secreted FVIII-Gluc luciferase Z-score” value: -0.455 for the first, 0.695 for the second.

First: CC(C)(CO)[C@@H](O)C(=O)NCCCO
Second: COc1ccc2[nH]cc(CCNC(C)=O)c2c1
The “secreted FVIII-Gluc luciferase Z-score” value of the first is higher: 1.71 for the first, 0.108 for the second.

Compared with `CN1CCC[C@H]1c1cccnc1`, `C[C@H]1C[C@]2(O[C@@H]2C)C(=O)O[C@@H]2CCN(C)C/C=C(/COC(=O)[C@]1(C)O)C2=O` is higher in “secreted FVIII-Gluc luciferase Z-score” value: 0.197 for the first, 0.213 for the second.

Going from `CC(=O)Oc1cc(OC(C)=O)c2c(=O)cc(-c3ccc(OC(C)=O)c(OC(C)=O)c3)oc2c1` to `COc1ccc(-c2coc3ccc(OC4OC(COC(C)=O)C(OC(C)=O)C(OC(C)=O)C4OC(C)=O)cc3c2=O)cc1` (stereo not given), the “secreted FVIII-Gluc luciferase Z-score” value falls from 0.33 to -1.1.

Going from `Nc1ccn([C@@H]2O[C@H](CO)[C@@H](OP(=O)(O)O)[C@H]2O)c(=O)n1` to `Nc1ccn([C@@H]2O[C@H](CO)[C@@H](O)[C@H]2O)c(=O)n1`, the “secreted FVIII-Gluc luciferase Z-score” value rises from -0.278 to 1.12.

Going from `Cn1cnc2c1c(=O)[nH]c(=O)n2C` to `O=c1cnn(C2OC(CO)C(O)C2O)c(=O)[nH]1` (stereo not given), the “secreted FVIII-Gluc luciferase Z-score” value falls from 0.889 to -2.33.

First: C[C@H]1[C@H](C)CC[C@]2(C(=O)O)CC[C@]3(C)C(=CCC4[C@@]5(C)C[C@@H](O)[C@H](O)[C@@](C)(CO)[C@@H]5CC[C@]43C)[C@H]12 (stereo not given in full)
Second: C[C@]12CCC(=O)C=C1CC[C@@H]1[C@@H]2[C@@H](O)C[C@@]2(C)[C@H]1CC[C@]2(O)C(=O)CO
The “secreted FVIII-Gluc luciferase Z-score” value of the first is lower: -0.822 for the first, 4.35 for the second.

Going from `C1CCN2C[C@H]3C[C@H](CN4CCCC[C@@H]34)[C@H]2C1` to `CC(=O)OC1CCC2(C)C3CCC4(C)C(CC5CCCCC54C(C)=O)C3CC(=O)C2(O)C1` (stereo not given), the “secreted FVIII-Gluc luciferase Z-score” value falls from 1.26 to 0.153.

Going from `COc1cc2ccc(=O)oc2c(O)c1O` to `C=CCc1ccc(O)c(OC)c1`, the “secreted FVIII-Gluc luciferase Z-score” value falls from 0.185 to -0.898.

First: COc1ccc(C2CC(=O)c3c(O)cc(OC4OC(COC5OC(C)C(O)C(O)C5O)C(O)C(O)C4O)cc3O2)cc1O (stereo not given)
Second: C[C@H]1O[C@@H](O[C@H]2[C@@H](O)C[C@H](O[C@H]3[C@@H](O)C[C@H](O[C@H]4CC[C@@]5(C)[C@H](CC[C@@H]6[C@@H]5C[C@@H](O)[C@]5(C)[C@@H](C7=CC(=O)OC7)CC[C@]65O)C4)O[C@@H]3C)O[C@@H]2C)C[C@H](O)[C@@H]1O
The “secreted FVIII-Gluc luciferase Z-score” value of the first is higher: 0.438 for the first, -4.67 for the second.

First: C=C1CCC2C(C)(CO)C(O)CCC2(C)C1C/C=C1\C(=O)OCC1O (stereo not given)
Second: COc1cc(C(=O)OC2CC(C)=CCC3(C)CCC(O)(C(C)C)C23)ccc1O (stereo not given)
The “secreted FVIII-Gluc luciferase Z-score” value of the first is lower: -1.01 for the first, -0.405 for the second.
